Test results reported in PubChem BioAssay (EPA / NIEHS).
Values joined by “and” are separate entries in the source; they are usually repeats but may differ in a detail not shown here. Identical values can stand only once. Inconclusive results are not listed. Some structures have more than one record in an assay (separate samples or runs), and their calls can disagree. Active and inactive are the calls of the source. The calls were made as follows, unless noted: active = hit-call score of the fitted dose curve at least 0.9, where 1 is the maximum; inactive = score below 0.9.

Key:
[1] = biological target: Nuclear respiratory factor 1 (Homo sapiens) (UniProt Q16656); assay: ATG_NRF1_CIS: Attagene CIS-FACTORIAL HepG2 Assay for human Nuclear Respiratory Factor 1 (NRF1) Orphan Gene (AID 2282987); settings: HepG2 NRF1 cis-element reporter, Attagene multiplex; actives raise or lower the signal
Sequence of Nuclear respiratory factor 1 (Homo sapiens) (Q16656 whole entry, looked up): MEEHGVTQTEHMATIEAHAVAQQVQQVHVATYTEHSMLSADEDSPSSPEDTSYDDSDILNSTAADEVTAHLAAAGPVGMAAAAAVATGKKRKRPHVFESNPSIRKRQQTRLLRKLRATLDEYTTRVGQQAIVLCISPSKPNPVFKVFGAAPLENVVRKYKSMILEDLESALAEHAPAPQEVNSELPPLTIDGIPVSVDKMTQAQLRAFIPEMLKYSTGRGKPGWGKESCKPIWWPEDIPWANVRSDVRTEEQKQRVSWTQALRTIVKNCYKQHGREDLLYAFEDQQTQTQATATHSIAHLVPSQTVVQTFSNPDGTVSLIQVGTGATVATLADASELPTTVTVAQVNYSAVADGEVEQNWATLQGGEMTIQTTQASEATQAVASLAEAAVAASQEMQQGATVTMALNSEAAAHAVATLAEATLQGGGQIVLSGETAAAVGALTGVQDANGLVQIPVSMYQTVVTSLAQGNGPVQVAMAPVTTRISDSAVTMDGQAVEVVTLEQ
Outline: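 HepG2 cells transiently transfected with multiple reporter transcription units under cis-regulatory promoter control, so endogenous transcription-factor activity is read. After 24 h compound exposure, reporter mRNA quantified by RT-PCR, fluorescent labelling, HpaI digestion and capillary electrophoresis; bidirectional fitting versus DMSO.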

[2] = ATG_NFI_CIS: Attagene CIS-FACTORIAL HepG2 Assay for human Nuclear Factor I (NFI) (AID 2282989); settings: HepG2 cis-regulatory reporter, NFI response element transcription; actives raise or lower the signal
Outline: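 Transfected HepG2 liver cells, exposed 24 h, supplied total RNA for oligo(dT) reverse transcription and reporter-specific PCR. Labelled, HpaI-cut fragments were sized by capillary electrophoresis; DMSO set the baseline for bidirectional fitting.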

[3] = biological target: Myc proto-oncogene protein (Homo sapiens) (UniProt P01106); assay: ATG_Myc_CIS: Attagene CIS-FACTORIAL HepG2 Assay for human Myelocytomatosis (Myc) Proto-Oncogene Transcription Factor (AID 2282990); settings: HepG2, Attagene cis-reporter transcription factor activity; actives raise or lower the signal
Sequence of Myc proto-oncogene protein (Homo sapiens) (P01106 whole entry, looked up): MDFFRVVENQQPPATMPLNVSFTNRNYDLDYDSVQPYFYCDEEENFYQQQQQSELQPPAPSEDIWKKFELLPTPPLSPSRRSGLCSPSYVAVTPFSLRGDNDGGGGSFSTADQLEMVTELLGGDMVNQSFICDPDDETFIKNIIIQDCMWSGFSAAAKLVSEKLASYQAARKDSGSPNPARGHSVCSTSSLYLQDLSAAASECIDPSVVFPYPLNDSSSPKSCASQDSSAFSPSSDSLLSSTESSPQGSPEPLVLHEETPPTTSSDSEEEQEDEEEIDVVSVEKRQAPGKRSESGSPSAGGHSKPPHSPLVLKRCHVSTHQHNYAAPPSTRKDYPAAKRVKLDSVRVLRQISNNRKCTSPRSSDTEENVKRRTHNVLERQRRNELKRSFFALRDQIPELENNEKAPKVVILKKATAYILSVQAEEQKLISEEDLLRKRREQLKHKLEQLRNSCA
Outline: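 DMSO-normalised, bidirectionally fitted reporter mRNA signal. HepG2 cells transfected with cis reporter constructs, treated 24 h; transcripts detected by RT-PCR, 6-FAM primer extension and CE.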

[4] = ATG_NF_kB_CIS: Attagene CIS-FACTORIAL HepG2 Assay for human Nuclear Factor Kappa B (NF-kB) (AID 2282991); settings: HepG2 Attagene cis-factorial NF-kB reporter mRNA; actives raise or lower the signal
Outline: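 HepG2 cells transiently transfected with multiplexed cis-element reporter units measuring endogenous transcription factor activity; reporter mRNA read 24 h after dosing by RT-PCR, fluorescent labelling, HpaI digestion and capillary electrophoresis. Bidirectional fit against DMSO baseline.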

[5] = ATG_NRF2_ARE_CIS: Attagene CIS-FACTORIAL HepG2 Assay for human Nuclear Factor Erythroid 2 Related Factor 2 (NFR2) response to Antioxidant Response Elements (ARE) (AID 2282992); settings: HepG2 Attagene ARE/NRF2 reporter, transcription factor activity; actives raise or lower the signal;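 as to AC50: reporter mRNA level measured by RT-PCR and capillary electrophoresis fluorescence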
Outline: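 Readout: reporter mRNA quantified by RT-PCR plus FAM-labelled primer extension, HpaI digestion and capillary electrophoresis, 24 h after dosing transfected HepG2 cells. Gain or loss of signal is fitted bidirectionally against DMSO baseline.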

[6] = ATG_Oct_MLP_CIS: Attagene CIS-FACTORIAL HepG2 Assay for human Octamer-Binding Transcription Factor (Oct) (AID 2282993); settings: HepG2 Attagene cis-factorial Oct reporter, mRNA; actives raise or lower the signal
Outline: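 Using HepG2 cells bearing transfected cis-reporter constructs, mRNA induction was read after 24 h by fluorescent RT-PCR and capillary electrophoresis, with DMSO defining baseline for gain- or loss-of-signal fits.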

[7] = biological target: Cellular tumor antigen p53 (Homo sapiens) (UniProt P04637); assay: ATG_p53_CIS: Attagene CIS-FACTORIAL HepG2 Assay for human p53 Transcription Factor (AID 2282994); settings: HepG2 p53 cis-element reporter, Attagene mRNA; actives raise or lower the signal
Sequence of Cellular tumor antigen p53 (Homo sapiens) (P04637 whole entry, looked up): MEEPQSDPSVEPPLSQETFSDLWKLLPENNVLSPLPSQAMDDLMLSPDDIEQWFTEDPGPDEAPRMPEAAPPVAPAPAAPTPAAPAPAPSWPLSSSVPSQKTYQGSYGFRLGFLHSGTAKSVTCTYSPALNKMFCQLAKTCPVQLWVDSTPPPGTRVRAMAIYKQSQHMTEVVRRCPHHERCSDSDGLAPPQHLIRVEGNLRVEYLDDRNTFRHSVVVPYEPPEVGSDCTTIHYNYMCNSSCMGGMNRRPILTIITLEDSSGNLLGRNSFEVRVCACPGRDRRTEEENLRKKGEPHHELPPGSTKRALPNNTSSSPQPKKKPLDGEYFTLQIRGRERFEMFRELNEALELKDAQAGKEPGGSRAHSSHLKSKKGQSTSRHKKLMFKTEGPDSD
Outline: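 Read-out: reporter mRNA by RT-PCR plus capillary electrophoresis with fluorescence detection. Human HepG2 liver cells carried transfected multi-reporter cis-element constructs, dosed 24 h. Gain or loss of signal fitted bidirectionally against DMSO control.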

[8] = BSK_3C_TissueFactor: BioMAP Diversity Plus: 3C Assay for Tissue Factor Biomarker Activity (AID 2282997); settings: BioMAP 3C HUVEC, tissue factor biomarker readout; actives raise or lower the signal
Outline: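 Tissue factor on primary human umbilical vein endothelium was read by ELISA 24 h after dosing, gain or loss relative to DMSO. Cytotoxicity ran alongside via SRB (0.1%, TCA-fixed, 560 nm).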

[9] = BSK_3C_uPAR: BioMAP Diversity Plus: 3C Assay for Urokinase-type plasminogen activator receptor (uPAR) Biomarker Activity (AID 2282998); settings: BioMAP 3C HUVEC, uPAR biomarker ELISA; actives raise or lower the signal
Outline: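 In this endothelial cell-based assay, human umbilical vein primary cells were treated with chemicals and harvested at 24 h. uPAR was quantified using ELISA, with gains or losses fitted relative to DMSO controls.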

[10] = BSK_3C_VCAM1: BioMAP Diversity Plus: 3C Assay for Vascular cell adhesion molecule 1 (VCAM1) Biomarker Activity (AID 2282999); settings: BioMAP 3C HUVEC, VCAM1 ELISA, cytokine-stimulated; actives raise or lower the signal
Outline: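 Vascular primary endothelium (human umbilical vein) was exposed to chemicals and assayed 24 h later. VCAM-1 levels came from ELISA, with DMSO serving as baseline for bidirectional fitting.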

[11] = BSK_4H_Eotaxin3: BioMAP Diversity Plus: 4H Assay for Eotaxin 3 Biomarker Activity (AID 2283000); settings: primary human endothelial cells (HUVEC); actives raise or lower the signal
Outline: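 Human umbilical vein endothelial cells (BSK_4H system) dosed with test chemical; Eotaxin-3 (CCL26) measured by ELISA 24 h after dosing. Bidirectional curve fitting relative to DMSO negative control as baseline.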

[12] = biological target: human Peroxisome Proliferator-activated Receptor delta (PPARd), PPARD (gene 5467) (UniProt Q03181); assay: ATG_PPARd_TRANS: Attagene TRANS-FACTORIAL HepG2 Assay for human Peroxisome Proliferator-activated Receptor delta (PPARd) (AID 2283002; active = hit-call score of the fitted dose curve at least 0.9, where 1 is the maximum)
Sequence of human Peroxisome Proliferator-activated Receptor delta (PPARd), PPARD (gene 5467) (Q03181 whole entry, looked up, the tested form may be a part): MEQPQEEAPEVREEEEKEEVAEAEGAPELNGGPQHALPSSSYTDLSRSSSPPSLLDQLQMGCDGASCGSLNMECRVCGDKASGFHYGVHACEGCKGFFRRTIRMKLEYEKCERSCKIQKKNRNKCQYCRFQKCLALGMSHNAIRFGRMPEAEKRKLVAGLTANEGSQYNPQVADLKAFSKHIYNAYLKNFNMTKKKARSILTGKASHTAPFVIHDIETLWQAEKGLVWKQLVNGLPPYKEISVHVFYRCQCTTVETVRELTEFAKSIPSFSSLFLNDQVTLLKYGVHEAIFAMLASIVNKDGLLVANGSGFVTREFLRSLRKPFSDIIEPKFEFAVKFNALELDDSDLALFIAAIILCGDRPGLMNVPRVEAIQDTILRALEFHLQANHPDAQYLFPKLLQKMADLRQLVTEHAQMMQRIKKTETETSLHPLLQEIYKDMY
Outline: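 Measured quantity: GAL4-UAS reporter transcript induction in HepG2 after 24 h chemical dosing, with NR-Gal4 chimeras supplied by transient transfection. Detection by RT-PCR and capillary electrophoresis; upward fit against DMSO.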

[13] = biological target: human Retinoic Acid Receptor beta (RARb), RARB (gene 5915) (UniProt P10826); assay: ATG_RARb_TRANS: Attagene TRANS-FACTORIAL HepG2 Assay for human Retinoic Acid Receptor beta (AID 2283004; active = hit-call score of the fitted dose curve at least 0.9, where 1 is the maximum)
Sequence of human Retinoic Acid Receptor beta (RARb), RARB (gene 5915) (P10826 whole entry, looked up, the tested form may be a part): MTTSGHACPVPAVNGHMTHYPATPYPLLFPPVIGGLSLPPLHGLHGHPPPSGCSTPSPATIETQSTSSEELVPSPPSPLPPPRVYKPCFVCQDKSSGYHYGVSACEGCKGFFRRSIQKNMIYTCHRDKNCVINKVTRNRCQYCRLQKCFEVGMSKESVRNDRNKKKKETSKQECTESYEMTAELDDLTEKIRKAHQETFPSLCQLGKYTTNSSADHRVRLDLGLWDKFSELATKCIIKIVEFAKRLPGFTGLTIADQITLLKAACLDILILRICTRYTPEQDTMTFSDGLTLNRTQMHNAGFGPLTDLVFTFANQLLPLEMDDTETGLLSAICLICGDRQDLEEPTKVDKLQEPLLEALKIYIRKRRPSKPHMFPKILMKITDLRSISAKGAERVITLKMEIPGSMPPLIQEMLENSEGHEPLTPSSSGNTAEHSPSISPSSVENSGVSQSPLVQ
Outline: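 Induction of reporter mRNA from a chimeric RARb-Gal4 construct was measured by RT-PCR, FAM labelling, HpaI digestion and capillary electrophoresis. Measurements followed 24 h compound treatment of transiently transfected human HepG2 liver cells, with DMSO as baseline.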

[14] = BSK_3C_Proliferation: Cell Proliferation Assessment in the BioMAP Diversity Plus: 3C Assay (AID 2283006); settings: primary human endothelial cells (HUVEC);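 as to AC50: potency may reflect either rise or fall in cell number versus DMSO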
Outline: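 HUVEC, sub-confluent; 48 h chemical exposure; 10% TCA fix, 0.1% SRB stain, A560 total protein. Gain or loss of signal fitted both directions vs DMSO control.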

[15] = biological target: Peroxisome proliferator-activated receptor gamma (Homo sapiens) (UniProt P37231); assay: ATG_PPARg_TRANS: Attagene TRANS-FACTORIAL HepG2 Assay for human Peroxisome Proliferator-activated Receptor-gamma (PPARg) (AID 2283007; active = hit-call score of the fitted dose curve at least 0.9, where 1 is the maximum)
Sequence of Peroxisome proliferator-activated receptor gamma (Homo sapiens) (P37231 whole entry, looked up, the tested form may be a part): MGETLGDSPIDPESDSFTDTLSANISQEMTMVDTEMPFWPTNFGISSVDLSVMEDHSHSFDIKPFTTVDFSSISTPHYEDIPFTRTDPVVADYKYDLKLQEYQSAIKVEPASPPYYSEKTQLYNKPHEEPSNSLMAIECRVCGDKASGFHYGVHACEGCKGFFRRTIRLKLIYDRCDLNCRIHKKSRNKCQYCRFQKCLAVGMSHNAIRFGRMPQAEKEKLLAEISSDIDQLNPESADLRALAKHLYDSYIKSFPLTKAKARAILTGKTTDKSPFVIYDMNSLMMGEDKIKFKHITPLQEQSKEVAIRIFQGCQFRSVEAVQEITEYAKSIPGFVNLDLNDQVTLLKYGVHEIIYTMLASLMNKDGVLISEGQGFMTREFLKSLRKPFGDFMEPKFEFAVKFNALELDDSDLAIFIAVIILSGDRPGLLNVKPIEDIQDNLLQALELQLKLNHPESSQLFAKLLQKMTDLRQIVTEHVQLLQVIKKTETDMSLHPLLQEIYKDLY
Outline: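 HepG2 cells transiently transfected with multiplexed GAL4-UAS reporter units and exogenous chimeric NR-Gal4 proteins; reporter mRNA quantified after 24 h compound exposure by RT-PCR, fluorescent labelling, HpaI digestion and capillary electrophoresis; gain-of-signal fitted versus DMSO baseline.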

[16] = biological target: Nuclear receptor subfamily 1 group I member 2 (Homo sapiens) (UniProt O75469); assay: ATG_PXR_TRANS: Attagene TRANS-FACTORIAL HepG2 Assay for human Pregnane X Receptor (PXR) (AID 2283008; active = hit-call score of the fitted dose curve at least 0.9, where 1 is the maximum)
Sequence of Nuclear receptor subfamily 1 group I member 2 (Homo sapiens) (O75469 whole entry, looked up, the tested form may be a part): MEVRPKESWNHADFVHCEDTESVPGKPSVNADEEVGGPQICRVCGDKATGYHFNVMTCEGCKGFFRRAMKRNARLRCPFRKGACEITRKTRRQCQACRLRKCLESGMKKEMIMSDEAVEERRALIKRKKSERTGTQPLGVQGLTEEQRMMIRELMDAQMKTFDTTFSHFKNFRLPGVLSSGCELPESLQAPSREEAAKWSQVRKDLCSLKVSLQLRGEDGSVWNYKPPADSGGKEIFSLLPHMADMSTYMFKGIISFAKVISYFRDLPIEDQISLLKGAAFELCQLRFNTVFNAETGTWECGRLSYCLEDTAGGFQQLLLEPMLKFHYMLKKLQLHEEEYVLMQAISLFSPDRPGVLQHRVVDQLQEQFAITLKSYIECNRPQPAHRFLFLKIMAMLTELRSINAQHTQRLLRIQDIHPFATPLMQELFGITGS
Outline: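 Trans-factorial format: exogenous NR-Gal4 fusion activity, not endogenous factor, in transfected human HepG2 liver cells. After 24 h dosing, RNA isolated, reverse-transcribed, amplified and resolved by capillary electrophoresis; induction scored versus DMSO.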

[17] = biological target: human Retinoic Acid Receptor gamma (RARg), RARG (gene 5916) (UniProt P13631); assay: ATG_RARg_TRANS: Attagene TRANS-FACTORIAL HepG2 Assay for human Retinoic Acid Receptor gamma (RARg) (AID 2283009; active = hit-call score of the fitted dose curve at least 0.9, where 1 is the maximum;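 as to AC50: AC50 is for reporter induction above DMSO meaning RARg activation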)
Sequence of human Retinoic Acid Receptor gamma (RARg), RARG (gene 5916) (P13631 whole entry, looked up, the tested form may be a part): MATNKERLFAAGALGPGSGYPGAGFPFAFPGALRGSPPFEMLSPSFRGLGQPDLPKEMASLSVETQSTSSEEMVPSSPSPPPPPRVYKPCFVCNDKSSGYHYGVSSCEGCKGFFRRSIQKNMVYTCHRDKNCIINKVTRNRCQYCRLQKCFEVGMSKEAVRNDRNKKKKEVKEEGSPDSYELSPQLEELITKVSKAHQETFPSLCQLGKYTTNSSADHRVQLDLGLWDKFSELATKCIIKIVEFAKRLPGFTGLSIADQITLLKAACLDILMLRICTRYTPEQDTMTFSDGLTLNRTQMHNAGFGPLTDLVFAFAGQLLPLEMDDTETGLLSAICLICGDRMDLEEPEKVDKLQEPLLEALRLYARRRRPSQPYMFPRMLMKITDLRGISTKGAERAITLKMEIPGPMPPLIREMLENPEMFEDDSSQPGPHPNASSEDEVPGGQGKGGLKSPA
Outline: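 Readout: reporter transcript levels via RT-PCR, 6-FAM primer-extension labelling, HpaI digestion and capillary electrophoresis. Cells: HepG2 carrying transfected RARg-GAL4 chimera plus UAS reporter set. Dosing 24 h; DMSO negative control.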

[18] = biological target: human Peroxisome Proliferator-activated Receptor alpha (PPARa), PPARA (gene 5465) (UniProt Q07869); assay: ATG_PPARa_TRANS: Attagene TRANS-FACTORIAL HepG2 Assay for human Peroxisome Proliferator-activated Receptor alpha (PPARa) (AID 2283001; active = hit-call score of the fitted dose curve at least 0.9, where 1 is the maximum;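 as to AC50: potency for gain of reporter signal over DMSO so agonist or activator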)
Sequence of human Peroxisome Proliferator-activated Receptor alpha (PPARa), PPARA (gene 5465) (Q07869 whole entry, looked up, the tested form may be a part): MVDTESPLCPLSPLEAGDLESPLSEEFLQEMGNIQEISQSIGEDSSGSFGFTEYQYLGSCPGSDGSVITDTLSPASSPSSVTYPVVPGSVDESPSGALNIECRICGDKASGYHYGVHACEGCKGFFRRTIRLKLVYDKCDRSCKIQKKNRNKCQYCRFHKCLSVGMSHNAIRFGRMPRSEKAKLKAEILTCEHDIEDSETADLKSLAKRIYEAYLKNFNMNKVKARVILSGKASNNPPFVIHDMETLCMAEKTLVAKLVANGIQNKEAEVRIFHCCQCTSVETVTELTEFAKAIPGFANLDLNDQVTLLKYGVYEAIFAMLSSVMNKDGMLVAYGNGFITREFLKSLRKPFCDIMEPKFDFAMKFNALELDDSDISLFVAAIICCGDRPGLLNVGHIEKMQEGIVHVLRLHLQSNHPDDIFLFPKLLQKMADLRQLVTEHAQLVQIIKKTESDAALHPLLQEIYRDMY
Outline: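 Exposure: 24 h, transiently transfected HepG2 cells. Endpoint: GAL4-UAS reporter mRNA, RT-PCR with capillary electrophoresis fluorescence. Baseline: DMSO; increases fitted.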

[19] = biological target: Retinoic acid receptor alpha (Homo sapiens) (UniProt P10276); assay: ATG_RARa_TRANS: Attagene TRANS-FACTORIAL HepG2 Assay for human Retinoic Acid Receptor alpha (RARa) (AID 2283005; active = hit-call score of the fitted dose curve at least 0.9, where 1 is the maximum;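 as to AC50: potency for increased reporter signal meaning RARa activation over DMSO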)
Sequence of Retinoic acid receptor alpha (Homo sapiens) (P10276 whole entry, looked up, the tested form may be a part): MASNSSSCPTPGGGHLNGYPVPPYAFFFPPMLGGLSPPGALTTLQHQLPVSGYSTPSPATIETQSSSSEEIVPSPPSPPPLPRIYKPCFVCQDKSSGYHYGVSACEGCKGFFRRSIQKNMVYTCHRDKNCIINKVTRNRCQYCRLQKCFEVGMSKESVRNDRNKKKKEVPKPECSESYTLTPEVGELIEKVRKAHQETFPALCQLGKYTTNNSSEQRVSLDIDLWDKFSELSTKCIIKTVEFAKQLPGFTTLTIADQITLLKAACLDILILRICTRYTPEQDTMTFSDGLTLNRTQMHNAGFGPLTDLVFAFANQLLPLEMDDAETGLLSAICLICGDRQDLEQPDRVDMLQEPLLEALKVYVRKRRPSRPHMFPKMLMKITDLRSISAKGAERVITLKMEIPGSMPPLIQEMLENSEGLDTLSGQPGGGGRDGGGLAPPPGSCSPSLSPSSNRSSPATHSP
Outline: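 HepG2 cells transiently transfected with multiple reporter units expressing chimeric RARα-GAL4 fusion, with GAL4-UAS-driven reporters. After 24 h compound exposure, reporter mRNA induction quantified by RT-PCR and capillary electrophoresis with fluorescent labeling; gain-of-signal fitted relative to DMSO control.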

[20] = read-out: Intercellular Adhesion Molecule 1 (ICAM1), ICAM1 (gene 3383); assay: BSK_3C_ICAM1: BioMAP Diversity Plus: 3C Assay for Intercellular Adhesion Molecule 1 (ICAM1) Biomarker Activity (AID 2283003); settings: primary human endothelial cells (HUVEC); actives raise or lower the signal
Outline: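 ELISA read-out of ICAM-1; HUVEC (primary human), 3C system, 24 h post-dosing; bidirectional fit vs DMSO baseline.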

Measured: AC50

CCC(C)(NC(=O)c1cc(Cl)c(C)c(Cl)c1)C(=O)CCl (stereo not drawn)
active: [5] 1.64 µM | [8] 5.41 µM | [9] 14.4 µM | [10] 9.51 µM | [11] 9.74 µM | [14] 5.47 µM | [15] 878 nM
not listed: [18] | [19] | [20]
inactive: all other assays above

CCC(C)Nc1c([N+](=O)[O-])cc(C(C)(C)C)cc1[N+](=O)[O-] (stereo not drawn)
active: [5] 8.79 µM | [6] 15.1 µM | [9] 17.8 µM | [10] 24.8 µM | [14] 34.6 µM | [15] 36800 nM | [16] 8.2 µM
not listed: [4] | [7] | [12] | [20]
inactive: all other assays above

CCS(=O)(=O)c1cccnc1S(=O)(=O)NC(=O)Nc1nc(OC)cc(OC)n1
active: [5] 17.6 µM and 19.1 µM
not listed: [13] | [20]
inactive: all other assays above

Oc1ccc(Cl)cc1Cc1ccccc1
active: [2] 13.1 µM | [4] 16.7 µM | [5] 8.4 µM [middle of 9 runs] | [6] 6.94 µM and 8.1 µM and 14.8 µM | [8] 32.4 µM [middle of 7 runs] | [9] 29.2 µM [middle of 7 runs] | [10] 34.9 µM [middle of 7 runs] | [11] 34.4 µM [middle of 7 runs] | [18] 53.5 µM | [20] 37.1 µM [middle of 7 runs] | [14] 24.8 µM [middle of 7 runs] | [15] 8.85 µM [middle of 4 runs] | [16] 6.4 µM [middle of 5 runs]
inactive: [1] | [2] | [4] | [5] | [6] | [7] | [18] | [12] | [13] | [19] | [15] | [16] | [17]

ClC1C(Cl)C(Cl)C(Cl)C(Cl)C1Cl (stereo not drawn)
inactive: [1] | [2] | [4] | [5] | [6] | [7] | [8] | [9] | [10] | [11] | [18] | [12] | [13] | [19] | [14] | [15] | [17]
active: [5] 33.2 µM and 26.2 µM | [6] 10.1 µM and 100 µM | [7] 150 µM and 77.6 µM | [9] 28.4 µM | [10] 30.1 µM | [11] 32.5 µM | [19] 20.6 µM and 6.26 µM and 37.2 µM | [14] 29.2 µM and 28 µM | [17] 6.81 µM and 8.7 µM
